Results filed as inconclusive are left out. Where a call stands in place of a potency, no number is given. The source holds several records for some structures; these can differ, active in one and inactive in another. The source made the active and inactive calls. Calls follow the shape of the dose curve; as a rule, active = well fitted cell-killing curve with a large enough effect in the repeat runs; inconclusive = weak or mixed curves, or effect the other way; inactive = flat fitted curve, though single readings scatter.
Potency is read from the fitted curve at half-maximal effect.

This test is described as follows: qHTS assay to identify small molecule agonists of the sonic hedgehog signaling (Shh) pathway - cell viability counter screen (AID 1259366). Also: nearly all actives have a fitted effect of over 50% in size. To be noted: NIH/3T3 Gli1-Luc viability, CellTiter-Fluor, 24 h; series mostly up to 92.4 µM; viability change, negative = cytotoxic: at the top concentration. The text has this: National Center for Advancing Translational Sciences [NCATS]
NIH Chemical Genomics Center [NCGC]
U.S. Environmental Protection Agency [EPA]
National Institutes of Environmental Health Sciences [NIEHS]
National Toxicology Program [NTP]
U.S. Food and Drug Administration [FDA]
The sonic hedgehog (Shh) pathway is essential for normal embryonic development. Dysregulation of the Shh pathway can cause severe developmental defects in organs. Therefore chemicals that interfere with the pathway are potential developmental toxicants. A cell line designated 3T3Gli1-Luc (DMB/OARSA/CFSAN/FDA, Laurel, MD), a NIH/3T3 derived clone containing stably integrated Gli1-Luc reporter is used to detect chemical interference of the Shh pathway, by changes in the expression of the firefly Luc gene under the control of the Gli1 transcriptional response element. This cell line was used to screen Tox21 libraries for identifying and prioritizing the potential developmental toxicants that interfere Shh pathway. The cytotoxicity of the compounds was tested in parallel by measuring the cell viability using CellTiter-Fluor assay system (Promega, Madison, WI) in the same wells.
Tox21 Assay Protocol Summary:
3T3 Gli1-Luc cells were dispensed at 2,000 per well in 5uL of culture medium into white solid bottom 1536-well plates (Greiner Bio-One, Monroe, NC) using a Multidrop Combi (Thermo Scientific, Waltham, MA) dispenser. The assay plates were incubated at 37 C and 5% CO2 for 4hr, and then 23nL of compounds dissolved in DMSO and positive control were transferred using a Pintool station (Wako, San Diego, CA). The assay plates were incubated at 37C and 5% CO2 for 24hr. For viability read, after 23hr of compound treatment, 1uL of CellTiter-Fluor reagent (Promega Corporation, Madison, WI) was added to each well of the assay plates using Flying Reagent Dispenser (FRD, Aurora Discovery, San Diego, CA) and incubated the assay plates at 37C for 1hr. The fluorescence signal was quantified using a ViewLux plate reader (Perkin Elmer, Shelton, CT).
For the compound `CCCCOC(=O)c1ccc(N)cc1`, the Potency result was “inactive”. On to `CC(=O)OCc1ccccc1`, for which the Potency entry was “inactive”. On to `N[C@H](Cc1c[nH]c2ccccc12)C(=O)O`, for which the Potency entry was “inactive”.

For `CC(C)(C#N)c1cc(Cn2cncn2)cc(C(C)(C)C#N)c1`, the Potency entry is “inactive”. As for `CCNc1cccc(C)c1`, the Potency result is “inactive”. On to `Cc1ccc(C(C)C)c(O)c1`, for which the Potency entry was “inactive”. The same measure, in the same setting: as for `CCNc1ccccc1`, the entry is “inactive”. With `CCCCCC(=O)O`, the Potency entry is “inactive”. The same measure, in the same setting: in the case of `OCc1ccccc1` it was “inactive”; in that of `O=C1c2ccccc2CCc2ccccc21`, “inactive”. Take `C[C@]12CC[C@@H]3c4ccc(O)cc4CC[C@H]3[C@@H]1C[C@@H](O)[C@@H]2O`: the Potency entry was “inactive”. Take `C=C(C)[C@H]1CC=C(C)C(=O)C1`: the Potency result was “inactive”. Consider `CC(C)CCCCCCCOC(=O)CCCCC(=O)OCCCCCCCC(C)C`, for which the Potency result is “inactive”. For the compound `CC(=O)OCc1ccco1`, the “viability change, negative = cytotoxic” value is 0.0566% (inactive). Take `C=C(C)CNCC`: the Potency entry was “inactive”.

Take `CC(=O)CC(C)(C)O`: the Potency result is “inactive”. As to `Cc1ccc(S(=O)(=O)N=C=O)cc1`, the Potency is 16.9 µM (active) and inactive. As to `NCCCCCCN`, the “viability change, negative = cytotoxic” value was -19.1% (inactive).

Consider `Clc1ccccn1`, for which the Potency result is “inactive”. Regarding `CCOCCOCCOCCO`, the Potency entry was “inactive”.

As for `CCCOC(=O)c1ccccc1`, the Potency result is “inactive”.

As to `C=CCCCCCCCCC(=O)O`, the Potency result is “inactive”. Regarding `C=CC(=O)OCCC(=O)O`, the Potency entry is “inactive”. Take `COc1ccccc1OCC(O)CO` (stereo not given): the Potency entry was “inactive”.

For the compound `CC(C)OC(=O)COc1ccc(Cl)cc1Cl`, the Potency result is “inactive”.

In the case of `O=C(O)/C=C/C(=O)O`, the Potency result is “inactive”. As to `CCCCCCO`, the Potency result was “inactive”. In the case of `NC(=S)NNC(N)=S`, the Potency result is “inactive”. For the compound `CC(C)=CCl`, the Potency result was “inactive”. For `C=CCc1ccc(OC)c(OC)c1`, the Potency entry was “inactive”.

Take `O=S(=O)(O)c1ccccc1`: the Potency result is “inactive”.

Consider `CCCCCCCCCCO`, for which the Potency entry was “inactive”. Consider `CC1(C)OC[C@@H]2O[C@@]3(C(=O)O)OC(C)(C)O[C@H]3[C@@H]2O1`, for which the Potency result was “inactive”. Consider `CCOC(=O)n1ccn(C)c1=S`, for which the Potency result is “inactive”.

In the case of `C[C@]12CCC(=O)C=C1CC[C@@H]1[C@@H]2[C@@H](O)C[C@@]2(C)[C@H]1CC[C@]2(O)C(=O)CO`, the Potency entry was “inactive”. For the compound `CSc1ccc(Cl)cc1`, the Potency entry was “inactive”. Regarding `O=C1C(c2[nH]c3ccccc3c2O)=Nc2ccccc21`, the Potency result was “inactive”. As to `CN/C(=C\[N+](=O)[O-])NCCSCc1csc(CN(C)C)n1`, the Potency result was “inactive”.

On to `CCCCC(C=O)CC` (stereo not given), for which the Potency entry is “inactive”. Take `COc1ccc(C)cc1N`: the Potency result is “inactive”.

The values are drawn from PubChem BioAssay (Tox21).
